# The supplement of paper PMC11417369
# ± gives the standard deviation of the averaged measurements. The full ranking holds about 25,000 sequences; the median of “ln(normalized median fluorescence intensity)” is about 8.6, and the highest 2% start at about 10. Shown is part of a subset that was picked to be rich in the highest values.
# Test system: PfAP2-EXP AP2 domain (GST-tagged)
# Assay: gcPBM binding intensity (ln(normalized median fluorescence intensity)); higher = stronger DNA binding
# In short: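 GST-tagged P. falciparum DNA-binding domains, expressed in E. coli (about 25 μg on average), were applied for 1 h to an Agilent 4 × 180k array of primer-extended double-stranded 36-bp intergenic genomic probes plus negative controls. The binding buffer was 1× PBS with 1% milk, 0.2 mg/ml BSA, 0.5% salmon testes DNA and 0.03% Triton X-100. Bound protein was detected with Alexa488 anti-GST antibody and scanned at 488 nm. Binding intensity is the highest Masliner-normalised natural-log median intensity across replicate spots of either probe orientation.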
row,Sequence,gcPBM binding intensity (ln)
1,AATAAAATAAGAAGCACACAAATATTATATATAAAA [CACACA_site3980],8.78 ± 0.42
2,TTTTTTTTTTTTGATGCACACACCTGAACGAGTTAA [CACACA_site317],8.62 ± 0.32
3,AACATATACACGAACACACACACATATATATATATA [CACACA_site502],10.1 ± 0.38
4,CATTTCTATATAAGCACACACGTGGAATTTTTTTTT [CACACA_site5537],8.7 ± 0.26
5,CAATATAAAATAAAATGTACTTGTAGTAAAGGGATA [XGTACX_site1452],8.79 ± 0.35
6,TCTTAAAATATATAGGTGCAAAAAAAAAAAAAAAAA,8.31 ± 0.13
7,TAAATAAATAAAAAAACACACATATAAATATAAATA [CACACA_site7815],8.56 ± 0.4
8,TATATATATATATAAACACACATAAATATAAATATA [CACACA_site1121],10 ± 0.37
9,GAAAGAATAAAATAAACATGCAAATAAAACATAAAA [TGCATGCA_site471],9.27 ± 0.25
10,TACACAAGGGGAAAAATATATATATATATATATATA [TGCATGCA_negctrl_site217],10.2 ± 0.57
11,ATATATATATATATATGTACATATATACATATACAT [XGTACX_site2350],9.99 ± 0.43
12,TTTTTTTTTTTGTTCACACATATATATATATATATA [CACACA_site5376],10.2 ± 0.37
13,AACTTACTTGGACATACACACATATAGATTTATATA [CACACA_site7412],8.84 ± 0.3
14,ATATTTTTAGATTCAGAAAAAAGATTCAACTTACTC [CACACA_negctrl_site1357],8.25 ± 0.45
15,AAAACAAACAGACACACACACATATATATATATATA [CACACA_site3655],10.3 ± 0.21
16,CATATACATAAACACACACACACATAAATAAATATA [CACACA_site4864],8.68 ± 0.54
17,TAATATTATTTTTCAGTGCAATATAACCTTAGAATT [GTGCAC_site9417],8.38 ± 0.32
18,ATAAAAAAAAGACACACACACATATATATATATATA [CACACA_site3073],10 ± 0.33
19,ATAAATATGGAGCACACACACATAAACATACATATA [CACACA_site421],8.84 ± 0.67

row,Sequence,gcPBM binding intensity (ln)
1,TTAATTTACATGAACTGTACATAACATTTTTTTAAA [XGTACX_site4672],8.38 ± 0.38
2,ATAAAAAAAGGACACACACACATATATATATATATA [CACACA_site5662],10.2 ± 0.42
3,ATACATATATACATATGTACATATATATATATATAT [XGTACX_site8206],9.9 ± 0.39
4,AAGAAAAAAAAAAAAACACACATATATTTATTTATA [CACACA_site7042],8.06 ± 0.47
5,TATATATTAGAAGATAGTACATATATATTTATTAAT [XGTACX_site1011],8.53 ± 0.24
6,TTATAATAAATATATAAAAAAAAAAAAAAAAAAAAA [CACACA_negctrl_site1639],7.97 ± 0.23
7,AAATTTCAATAATCTACACACATAAAAAAACAAAAG [CACACA_site1702],8.82 ± 0.52
8,ATATATATATAGTGCACACATATAAAATATATATAA [CACACA_site2745],9.9 ± 0.071
9,TTTAATTTTCCCTTCACACATAATATATATCTGTAT [CACACA_site5370],8.7 ± 0.43
10,AGCAAAAATTAAATAAATAAATATATATATATATAT [TGCATGCA_negctrl_site449],10.2 ± 0.63
11,GATTCTTCACCGTACTCACACATATATATATATATA [CACACA_site5665],10.2 ± 0.52
12,CAAAATAAAAAATTCACACACATATAAATATAAATA [CACACA_site7065],8.54 ± 0.24
13,TATAAAAGTGGACACACACACATATATATATATATA [CACACA_site4673],10.2 ± 0.64
14,TTATTTTATTTTTTTGTGCACATATATATTTATAAA [GTGCAC_site9615],9.15 ± 0.21
15,AATACAAAAAAAGGTACACACATAATATATTTATTA [CACACA_site2628],8.7 ± 0.34
16,TGTTCATTTATTTACTTACACACTTTATATATGTGG [CACACA_site1410],8.79 ± 0.53
17,GTTATACATTTGAAAAGTACTCATGATTTTTTTTTT [XGTACX_site8177],8.75 ± 0.45
18,ATGCAAATGTGCATCACACACACTAATGGGTATGTA [CACACA_site2893],8.39 ± 0.38
19,AGGATATATAAGTATACACACATATTTATATTTATA [CACACA_site6239],8.23 ± 0.42

row,Sequence,gcPBM binding intensity (ln)
1,ATGCACATTTATAAAAGTACATGTATGTAATATGTT [XGTACX_site830],8.77 ± 0.33
2,AATACATACGGACACACACACACATATATATATATA [CACACA_site5884],10.3 ± 0.17
3,CATACACCCATACATACACACATACATACACCCATA [CACACA_site5124],8.67 ± 0.47
4,ATATATATAATAAGTGGTACAAGTTATTCATTAAAT [XGTACX_site7063],8.64 ± 0.3
5,TATATATTATAAAAGAGTACAGAAAGAAAAAAAAAT [XGTACX_site8305],9.12 ± 0.59
6,AAGCATCCTACTGATTGTACATATATATATATATAT [XGTACX_site2150],10.2 ± 0.3
7,ATATATGCATATATATGTACATATATATATATATAT [XGTACX_site7403],9.93 ± 0.4
8,TCCTTATAAAAATACACACAAACTTTAATTAAAACA [CACACA_site3730],8.45 ± 0.58
9,TTTATGAAACAGTGCACACATAAAAATAAATACATA [CACACA_site5631],9.175 ± 0.035
10,TTTTTATATATATTCTCACACACTTTTTATTTTAAC [CACACA_site657],8.7 ± 0.46
11,TTTATATTTAAATGCATGCACTTTCTATTTTTTTTT [GTGCAC_site9959],10 ± 0.33
12,AAAATATATACAATATGTACATATATATATATATAT [XGTACX_site1898],9.96 ± 0.35
13,AATAAATTGAAACACACACACACATATATATATATA [CACACA_site848],10.2 ± 0.32
14,ATTTATTATATATACACACATACATATATATATATA [CACACA_site2159],9.91 ± 0.42
15,AAAAAAAATACATACATACACACATATATATATATA [CACACA_site912],9.98 ± 0.38
16,TTATGTAAATAATTTTGTACTTAAATTATTATATAA [XGTACX_site1491],8.08 ± 0.4
17,AAAAAAAAAAAAAAAACACACATGTATACTAGAATA [CACACA_site7108],8.67 ± 0.31
18,TATACATGTATATATTGTACATATGTTTTTTTTACA [XGTACX_site3300],8.86 ± 0.57
